# HepG2 tox: qHTS for Inhibitors of TGF-b: Cytotox Counterscreen. HepG2 CAGA-GFP viability, ATP luminescence, 18 h. Potency, µM (titrated, usually from 46.1 µM), without a hit: at the top dose activity change, negative = cytotoxicity, most hits filed as cytotoxic. 410,000 compounds, 0.76% hits. AID 588856, 2011
#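 HepG2 CAGA-GFP cells (1000/well, DMEM with 1% FBS) received compound, then TGF-beta at 500 pg/mL final, and were incubated 18 hours at 37 degrees C. Viability was read by CellTiter-Glo luminescence. Media-only wells were set as complete cell-killing and DMSO as no toxicity.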
# KB-V1 MDR tox: qHTS assay for MDR1-selective chemotherapeutics: Primary screen using the drug-selected MDR subline cells KB-V1; KB-V1 MDR cells viability, CellTiter-Glo, 72 h; Potency, µM (top dose mostly 46.1 µM), hits mostly cytotoxic; 400,000 compounds, 3.4% hits; AID 1347076, 2019; further: on the % scale 0 is the no-effect control and ±100 the full control effect; nearly all actives have a fitted effect of over 60% in size
#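 qHTS viability screen in drug-selected KB-V1 MDR cells: 72 h compound treatment at 37 degrees C, ATP luminescence end point.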
# HT1080 IDH1KD tx: qHTS for induction of synthetic lethality in tumor cells producing 2HG: qHTS for the HT-1080-IDH1KD cell line | HT-1080 IDH1 knockdown viability, ATP luminescence, 48 h | Potency, µM (series often up to 46.1 µM), without a hit: at the top dose activity, negative = toxicity, hits mostly cytotoxic | 360,000 compounds, 2% hits;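 further: 0% = DMSO wells and -100% = cell-free medium wells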
#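 Assay cells: HT-1080 with IDH1 knockdown, 750 per well, RPMI/5% FBS. Exposure: 48 h at 37 °C following 2 h pre-incubation. Read: CellTiter-Glo luminescence; fitted concentration-response, curve class assigned.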
# TGFb inhibitor: qHTS for Inhibitors of TGF-b | HepG2 CAGA-GFP TGF-b/SMAD3 reporter, GFP fluorescence, 18 h; TGF-beta stimulated, 500 pg/mL final | Potency, µM (titrated, usually from 46.1 µM), for the others: at the highest dose activity, negative = inhibition, usual class: inhibitors | 410,000 compounds, 1.2% hits | AID 588855, 2011; further: on the % scale 0 is the no-effect control and ±100 the full control effect; nearly all actives have a fitted effect of over 65% in size
#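 GFP signal (ex488/em500-530) from TGF-beta-stimulated HEPG2 CAGA-GFP cells, 500 pg/mL final, 18 h at 37 degrees C in DMEM plus 1% FBS, normalized to unstimulated and DMSO-stimulated controls.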
# KB-3-1 cytotox: qHTS assay for MDR1-selective chemotherapeutics: Primary screen using the parental adenocarcinoma cell KB-3-1; KB-3-1 viability, CellTiter-Glo ATP luminescence, 72 h; Potency, µM (top dose mostly 46.1 µM), most hits filed as cytotoxic; 400,000 compounds, 1.4% hits; AID 1347075, 2019; further: on the % scale 0 is the no-effect control and ±100 the full control effect; nearly all actives have a fitted effect of over 60% in size
#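 Cytotoxicity measured as CellTiter-Glo luminescence after 72 h at 37 C. Compound titrations were pinned onto drug-naive KB-3-1 parental adenocarcinoma cells grown in DMEM with 10% FBS, and normalized data fitted to concentration-response curves.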
# HT1080-NT tox: qHTS for induction of synthetic lethality in tumor cells producing 2HG: qHTS for the HT-1080-NT fibrosarcoma cell line. Potency, µM (highest dose often 46.1 µM), inactives show at the top dose activity, negative = less viability, usual class: cytotoxic. HT-1080-NT fibrosarcoma viability, CellTiter-Glo ATP luminescence, 48 h. 360,000 compounds, 1.6% hits;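 further: NT is the 2HG producing partner of a matched IDH1 knockdown line; 0% = DMSO-treated cells and -100% = media-only wells without cells; nearly all actives have a fitted effect of over 55% in size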
#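 Viability by CellTiter-Glo luminescence after 48 h compound exposure at 37C of HT-1080-NT cells (750/well, RPMI, 5% FBS). % activity scaled between DMSO wells and medium-only wells, then curve-fitted and categorized by curve class.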
# An asterisk follows results filed as active; i = inactive; u = inconclusive; x = no result shown; ! = not active in a repeat; [ ] = remark or other dose. Most compounds without a hit are left out; they make up all but 6.6% or so of the library. The call rests on the fitted dose curve; in most records, active means well fitted curve in the direction sought with a large enough effect; inconclusive means small, poorly fitted or top-dose-only effect, or another doubt; inactive means no such curve, though single readings can be large; an effect the other way counts as inactive or inconclusive. Potency means the concentration at half of the fitted maximal effect.
SMILES,HepG2 tox,KB-V1 MDR tox,HT1080 IDH1KD tx,TGFb inhibitor,KB-3-1 cytotox,HT1080-NT tox
N#C/C(=C\c1ccc([N+](=O)[O-])o1)C(=O)Nc1ccc(F)cc1,-6%,i,u,-20%,i,u
COc1cccc(CNC(=O)CSc2ncc3c(n2)-c2cc(Cl)ccc2N(C)S3(=O)=O)c1,-6%,i,x,1%,i,x
CC(=O)OC1[C@H](Oc2c(O)c(C)c3c4c2[C@@H](C)CC[C@@H]4[C@@H](C)C[C@@H]3C=C(C)C)OC[C@@H](O)[C@@H]1O (stereo not given in full),-48%,i,10%,11µM*,i,-22%
COc1ccc(CC(N)c2csc(NC(=O)Nc3ccccc3-c3ccccc3)n2)cc1 (stereo not given),16µM*,u,-9%,u,u,15µM*
COc1cccc(C(=O)NCCCNC(=O)c2cccc(OC)c2)c1,6%,i,3%,5%,i,-1%
CCn1ccc2c(OCC(=O)Nc3ccc(OC)cc3OC)cccc2c1=O,-5%,i,x,u,i,x
COc1ccc(CNCc2c(C(=O)O)c(C)n(Cc3ccccc3C)c2C)c(OC)c1,-19%,x,x,-8%,x,x
COc1ccc(C(=O)NCC(c2cccnc2)N2CCN(c3ccc(F)cc3)CC2)cc1OC (stereo not given),-13%,i,-7%,7%,i,10%
CCOC(=O)c1ccc(Nc2ncnc3c2cnn3C)cc1,-21%,i,16%[9.24 µM],1%,i,-5%
COc1ccc(-n2c(SC(C)C(=O)Nc3ncc(Cl)cc3Cl)nc3ccccc32)cc1 (stereo not given),3%,2.1µM*,u,-1%,21µM*,u
COc1ccc(OC)c(NC(=O)c2c3c(nc4ccccc24)CCC3)c1,-10%,6.5µM*,-11%,6%,i,1%
CC(=O)OCC=C1CCC2C3CC(C)C4=CC(=O)CCC4(C)C3C(O)CC12C (stereo not given),-7%,u,-16%,-3%,i,0%
O=C(Nc1ccc(-n2nncc2-c2ccco2)cc1)c1cccc(F)c1,-7%,16µM*,u,-6%,i,u
c1ccc(Cn2nnnc2C(c2cccs2)N2CCc3ccccc3C2)cc1 (stereo not given),-24%,i,u,u,i,u
COC(=O)c1cn(NC(=O)Cc2ccc(Cl)cc2)c(=O)c2ccccc12,5%,21µM*,7%,10%,i,14%
COC(=O)c1ccc2c(=O)n(CCCCCC(=O)N3CCN(c4ccc(OC)cc4)CC3)c(=O)[nH]c2c1,5%,i,x,29%,i,x
CC(=O)Nc1nonc1-c1nnc(SCc2cccc(Br)c2)n1C,3%,i,x,-1%,i,x
O=c1c2ccccc2nc(-c2ccco2)n1CCCn1ccnc1,-1%,8.2µM*,-19%,3%,i,0%
O=C(c1ccc2c3n(nc2c1)-c1ccccc1CO3)N1CCCCC1,7.1µM*,10µM*,23µM*,-11%,9.2µM*,16µM*
CCc1ccc(NC(=O)c2sc3nc(C)cc(C)c3c2NC(=O)c2ccccc2OC)cc1,-61%,i,x,1%,i,x
COc1cccc(N2CCN(C(=O)c3cnn(-c4ccc(C)cc4C)c3C3CCN(C(=O)OC(C)(C)C)CC3)CC2)c1,-11%,i,x,u,i,x
CC1(C)N=C(N)NC(Nc2ccccc2)=N1,-17%,i,u,9%,i,8.2µM*
COc1ccc(S(=O)(=O)NCCS(=O)(=O)N2CCN(c3ccccc3)CC2)cc1C,0%,i,x,u,i,x
O=c1c2cc(NC(=S)NCCCN3CCC(Cc4ccccc4)CC3)ccc2nc2n1CCCCC2,16µM*,u,16µM*,u,23µM*,9.2µM*
CCC(=O)N1c2ccccc2CC1C(=O)NCCN1CCN(c2cc(Cl)ccc2C)CC1 (stereo not given),-32%,i,x,-14%,i,x
SMILES,HepG2 tox,KB-V1 MDR tox,HT1080 IDH1KD tx,TGFb inhibitor,KB-3-1 cytotox,HT1080-NT tox
CCOC(=O)C1=C(CN2CCCCC2)NC(=O)NC1c1cc(C)ccc1C (stereo not given),-31%,10µM*!,-9%,-18%,i,1%
CCN1CCN(c2c(/C=C3\SC(=S)N(Cc4ccco4)C3=O)c(C)c(C#N)c(=O)n2C)CC1,-4%,u,u,122%,i,16µM*
Cc1cc(C)c2c(=O)[nH]c(=O)n(Cc3ccccc3)c2n1,-2%,13µM*,-3%,20%,i,0%
CC1=Nc2cc(C(=O)NC3CCCCC3)ccc2Sc2ccc(Cl)cc21,-16%,x,x,u,x,x
COc1ccc(CCNC(=O)c2c(O)nc3ccccn3c2=O)cc1OC,-12%,7.3µM*,x,0%,i,x
Cc1ccc(C)c(N2CCN(C(=O)C3CCCN(c4ncnc5c4nc4n5CCCCC4)C3)CC2)c1 (stereo not given),-45%,u,17%,18µM*,u,16%
COc1ccc(-c2cc3ccc(O)c(CN4CCOCC4)c3oc2=O)cc1,0%,x,x,2%,x,x
COc1cc(-c2noc(C)c2C#Cc2ccccn2)cc(OC)c1OC,3%,1.3µM*!,2.1µM*,u,0.58µM*!,1.6µM*
Cc1ccc(S(=O)(=O)Nc2ccc3c4c(cccc24)CC3)c(C)c1,-5%,21µM*,10µM*,u,u,21µM*
CC(=O)OCCN1c2ccccc2Sc2cnccc21,-7%,15µM*,-11%,u,12µM*,-7%
CC(=O)c1cccc(NC(=O)Cc2cccs2)c1,2%,i,-2%,-2%,i,19%
CC(Oc1ccc(Br)cc1)C(=O)Nc1ccc(S(=O)(=O)NC2=NCCCCC2)cc1 (stereo not given),-20%,23µM*,0%,u,i,-7%
Cc1cccc(OCc2ccc(-c3nc(C#N)c(N4CCC(C(N)=O)CC4)o3)o2)c1,-41%,i,x,0%,i,x
CSc1nc(Oc2ccc3ccccc3c2)c2sccc2n1,-3%,u,u,-7%,5.2µM*,1%
COc1ccc(C[C@H]2CN3C(=NC[C@@H]3Cc3ccccc3)N2CCNC(=O)c2ccc(C)c(Br)c2)cc1,13µM*,u,u,u,u,u
CC/C(=N\NC(=O)CCC(=O)NCc1ccccc1)c1ccc(O)cc1,-43%,i,-14%,1%,3.3µM*,1%
O=C(Cc1ccc(Br)cc1)Nc1ncc([N+](=O)[O-])s1,-56%,u,u,u,21µM*,u

# From PubChem
